Tau fluor cs – counter-screen for tau fibril formation inhibitors; tau K18 P301L Alexa594 fluorescence, heparin fibrillization; Potency, µM (doses to about 57.7 µM), for the others: top-dose activity change, negative = decrease; 280,000 tested, 0.93% active; also: potency is read from the fitted curve at half-maximal effect; nearly all actives have a fitted effect of over 55% in size
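Human K18 P301L tau (15 uM unlabeled plus 0.24 uM Alexa 594-labeled, final) in 100 mM sodium acetate pH 7 was mixed with compound and 20 uM heparin and incubated 6 hr at 37 C.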
Tau ThT inhib – tau fibrillization inhibition (ThT binding); recombinant tau K18 P301L, heparin-induced fibrillization, ThT fluorescence; Potency, µM (titrated, usually from 57.4 µM), inactives show at the highest dose activity, negative = inhibition, actives largely listed as inhibitors; 270,000 tested, 2.1% active; also: potency is read from the fitted curve at half-maximal effect; nearly all actives have a fitted effect of over 55% in size
Target sequence (P10636 561-689 P618L limits assumed): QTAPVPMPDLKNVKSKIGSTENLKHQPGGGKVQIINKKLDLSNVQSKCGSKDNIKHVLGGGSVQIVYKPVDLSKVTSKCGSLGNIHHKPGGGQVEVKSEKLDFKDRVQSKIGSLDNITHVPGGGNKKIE
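Using a mix of unlabeled (15 uM) and Alexa 594-labeled (0.24 uM) tau K18 P301L, heparin-triggered fibrillization over 6 hr at 37 C was scored by ThT fluorescence.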
Coupling enz – counter-screen for Giardia aldolase inhibitors: coupling enzyme system; coupling enzyme system counterscreen, AmpLite Red fluorescence; activity change, negative = inhibition, % at 58.2 µM, hits read low; 290,000 tested, 0.67% active; in the data active = activity change below about -30%
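Counterscreen lacking aldolase: glyceraldehyde-3-phosphate coupling-enzyme reagent preincubated 10 min at RT with compound (at 57.5 uM final), then substrate/coupling system with AmpLite Red added; fluorescence read at 525/598 nm after 20 min RT.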
JMJD2E inh – JMJD2E (human) inhibition; B2RXH2; JMJD2E catalytic domain, FDH-coupled NADH fluorescence (FDH is formaldehyde dehydrogenase); Potency, µM (highest dose often 57.1 µM), without a hit: top-dose activity change, negative = inhibition, most hits filed as inhibitors; 230,000 tested, 1.6% active; AID 2147; active = well fitted inhibition curve with a large enough effect, not every such curve was filed as active; inconclusive = small, poorly fitted or top-dose-only effect, or another doubt; inactive = no such curve, though single readings can be large or run the other way;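 also: potency is read from the fitted curve at half-maximal effect; 0% = wells with enzyme and -100% = buffer wells without enzyme; nearly all actives have a fitted effect of over 50% in size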
Target sequence (B2RXH2 1-337 limits assumed): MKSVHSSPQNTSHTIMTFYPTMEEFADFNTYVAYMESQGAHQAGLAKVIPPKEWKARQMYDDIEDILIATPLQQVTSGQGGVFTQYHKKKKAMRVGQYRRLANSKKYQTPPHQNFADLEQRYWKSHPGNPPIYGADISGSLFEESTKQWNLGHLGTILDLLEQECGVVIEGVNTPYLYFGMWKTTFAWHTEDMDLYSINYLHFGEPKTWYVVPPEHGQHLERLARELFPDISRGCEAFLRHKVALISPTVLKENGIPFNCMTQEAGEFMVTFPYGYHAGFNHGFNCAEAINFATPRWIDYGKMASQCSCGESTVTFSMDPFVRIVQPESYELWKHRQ
Tau FP inhib – tau fibrillization inhibition (FP). K18 P301L tau heparin fibrillization, Alexa594 FP, 6 h. 280,000 tested, 0.39% active. Potency, µM (doses to about 57.7 µM), inactives show at the top dose activity, negative = inhibition, actives largely listed as inhibitors. P10636. AID 1468; also: potency is read from the fitted curve at half-maximal effect; nearly all actives have a fitted effect of over 55% in size
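FP of Alexa 594-tau after heparin (20 uM) induction. Substrate: human K18 P301L, 15 uM unlabeled, 0.24 uM labeled. Buffer 100 mM sodium acetate pH 7. 6 hr, 37 C.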
An asterisk follows results filed as active; ? = inconclusive; . = not tested or not shown; ! = not confirmed by another sample; [ ] = dose if it differs, or a comment. A selection: hits, their analogues and other compounds. The true share with any hit is near 3%. Unless noted, calls follow the shape of the dose curve; as a rule, active = well fitted curve in the direction sought with a large enough effect; inconclusive = small, poorly fitted or top-dose-only effect, or another doubt; inactive = no such curve, though single readings can be large; an effect the other way counts as inactive or inconclusive. Unless noted, % is scaled to controls: 0 for no effect and ±100 for the full control effect.

SMILES	Tau fluor cs	Tau ThT inhib	Coupling enz	JMJD2E inh	Tau FP inhib
C=CCn1c(COc2ccccc2)nnc1SCC(=O)N/N=C/c1ccc(C)cc1	-11.2%	-13.7%	-0.2	1.0%	8.9%
Cc1cc([N+](=O)[O-])nn1CCCC(=O)Nc1cc(Oc2ccccc2)cc([N+](=O)[O-])c1	10µM*[quencher]	-10.0%	-1.1	3.0%	11.3%
CCC(C(=O)N1CCN(c2cc(Cl)ccc2C)CC1)n1nc(C)n2c(cc3occc32)c1=O (configuration not stated)	-6.9%	-2.0%	.	.	8.9%
COc1ccc(/C=N/NC(=O)c2nn(-c3ccccc3)c(=O)c3c(N)scc23)cc1	?	14.1µM*	-59.5*	?	?
Cc1ccc(Cn2c(CNC(=O)CCc3ccccc3)nc3cccnc32)cc1	-16.1%	-12.1%	.	.	3.9%
COc1ccc(Nc2nc(-c3ccccc3)nc3ccccc23)cc1S(=O)(=O)N1CCOCC1	12.6µM*[quencher]	.	-4.5	?	25.1µM*
Cc1ccc(-c2ccccc2NC(=O)CS(=O)CC(=O)Nc2ccc(C)c(Cl)c2)o1 (configuration not stated)	.	.	1.8	.	.
CCOc1ccc(CNC(=O)CCn2c(=O)c3cccn3c3ccc(F)cc32)cc1	2.4%	6.9%	.	.	2.1%
N#Cc1c(N)nc(SCC(=O)C23CC4CC(CC(C4)C2)C3)c(C#N)c1-c1ccc(Cl)cc1	-11.6%	-7.6%	0.6	3.55µM*	-6.7%
O=C1/C(=C\c2ccc3c(c2)OCO3)CCC/C1=C/c1ccc2c(c1)OCO2	-23.1%	4.47µM*	-1.4	-17.8%	-7.4%
O=C(Oc1c(CN2CCOCC2)cc(Cl)c2cccnc12)c1ccccc1F	-16.0%	-25.4%	-12.3	31.6µM*	-0.4%
CCCC(=O)C1=C(c2ccc(C)cc2)N(C(=O)CCC)n2cnnc2S1	?	15.8µM*	.	.	-14.2%
COC(=O)c1cc(NC(=O)c2cccc(C(F)(F)F)c2)c(=O)oc1C	-5.0%	-11.9%	6.8	-17.2%	-1.4%
COC(=O)c1sccc1S(=O)(=O)N(CC(=O)NCc1ccccc1)c1ccc(C)c(C)c1	0.6%	1.8%	.	.	7.7%
O=C1CC(c2cccc(Cl)c2Cl)c2cc3c(cc2N1)OCCO3 (configuration not stated)	-10.0%	9.2%	.	.	-8.0%
COc1ccc2nc(NC(=O)c3ccc(F)cc3)sc2c1	.	.	4.1	.	.
Cc1ccccc1CNC(=O)c1oc2c(c1C)-c1nn(Cc3ccc(Cl)cc3)cc1CC2	-27.4%	-1.7%	.	.	-8.1%
Cc1ccc(S(=O)(=O)N/N=C/c2ccc(O)c(O)c2)cc1[N+](=O)[O-]	-24.5%	?	-6.7	28.2µM*	-2.1%
Cc1nsc2c1ccc1ccccc12	0.1%	-8.1%	-6.9	2.1%	-1.2%
CN(C)c1ccc(NC(=S)NC(=O)/C=C/c2ccc(Cl)cc2)cc1	?	10µM*	2.1	-6.5%	-6.3%
COc1ccc(C(=O)c2sc3nc(-c4ccccc4)ccc3c2N)cc1OC	?	-7.6%	-1.1	-4.1%	2.0%
COc1cc2c(C(=O)c3ccccc3)c3c4c(cc(OC)c(OC)c4c2cc1OC)CCN3C	?	?	-14.1	?	9.0%
N#C/C(=C/c1ccc(N2CCCCC2)o1)C(=O)Nc1ccc2ccccc2c1	?	12.6µM*	-0.2	25.1µM*	10.4%
O=C1OCC/C1=C\c1ccc2c(c1)OCO2	-7.8%	-11.1%	0.4	-2.1%	0.0%
CCC(=O)NC(NC(=S)Nc1cccc2cccnc12)C(Cl)(Cl)Cl (configuration not stated)	-13.3%	-14.9%	-7.9	3.7%	-4.2%
SMILES	Tau fluor cs	Tau ThT inhib	Coupling enz	JMJD2E inh	Tau FP inhib
O=C(O)c1ccc(C2CCCCC2)cn1	-4.0%	-1.7%	-49.2*	?	-3.8%
COc1ccc(-c2cc(C(F)(F)F)nc(SCCC(=O)Nc3cccc(O)c3)n2)cc1	?	2.1%	.	.	14.1µM*
COc1ccc(N2C(=O)CSC23C(=O)N(Cc2ccc(C)cc2)c2ccccc23)cc1Cl (configuration not stated)	-12.6%	-4.6%	.	.	-10.7%
O=C1N=C(N2CCCC2C(=O)O)S/C1=C\c1ccco1 (configuration not stated)	-1.2%	-17.7%	-2.0	22.4µM*	-9.7%
Cc1ccc(C)c(N2CCN(C(=O)CCS(=O)(=O)c3ccc4c(c3)CC(=O)N4C)CC2)c1	-7.9%	-8.9%	.	.	-12.1%
COc1ccc(NC(=O)c2c(NCc3ccc(C)o3)sc3c2CCC(C)C3)cc1 (configuration not stated)	?	25.1µM*	.	.	?
CC1=NN(c2ccccc2)C(=O)/C1=C/c1c(O)n(-c2ccc(F)c(Cl)c2)[nH]c1=O	?	5.01µM*	0.0	-15.3%	?
CCOC(=O)c1c(C)[nH]c(C2=NNC(=Nc3ccccc3)SC2)c1C	7.94µM*[quencher]	3.98µM*	-38.0*	-8.2%	?
CC(C)N(C(=O)Nc1ccc2nsnc2c1)C(C)C	?	?	-36.7*	1.0%	?
Cc1ccc(CNC(=O)C2CCCN(S(=O)(=O)c3cccc4nsnc34)C2)cc1 (configuration not stated)	-7.6%	3.1%	.	.	-11.9%
COc1ccc(CNC(=O)C(C#N)c2nc3ccccc3nc2N2CCCC2)cc1 (configuration not stated)	-29.1%	-2.0%	5.6	?	-13.2%
COc1ccc(NC(=O)Nc2ccc(OC)cc2)cc1	-12.7%	-11.7%	1.9	1.6%	8.1%
CCc1ccc(Nc2cc(C(=O)NCCCN3CCOCC3)c3ccccc3n2)cc1	15.8µM*[quencher]	?	-7.7	4.2%	?
COc1cccc(C(=O)Nc2ccc(C(=O)OCc3cc(=O)n4nc(C5CC5)sc4n3)cc2)c1	0.1%	5.9%	.	.	-2.5%
COc1ccc(NC(=S)Nc2ccc3nsnc3c2)cc1	?	11.2µM*	-41.4*	3.2%	-17.4%
COc1cc(CNc2ccc3[nH]c(=O)[nH]c3c2)ccc1OCC(=O)NC(C)(C)C	?	14.1µM*	-30.3*	?	?
O=C1C(Cl)=C(Nc2ccc(O)cc2)C(=O)c2ccccc21	2µM*[quencher]	2µM*	-25.5	-1.6%	3.55µM*
Cc1ncsc1C(=O)N1N=C2/C(=C/c3ccc(N4CCOCC4)cc3)CCCC2C1c1ccc(N2CCOCC2)cc1 (configuration not stated)	-21.9%	14.1µM*	-0.7	-0.7%	5.4%
CCOc1ccc(/C=N/NC(=O)Cc2csc(Nc3cccc(C(F)(F)F)c3)n2)c(OCC)c1	?	-0.8%	-0.9	-3.6%	?
O=C1c2ccccc2C(=O)C1c1ccnc2ccccc12	-7.3%	1.78µM*	-0.3	0.6%	-3.9%
CCC(=O)N(C1=C(NC(C)C)C(=O)c2ccccc2C1=O)C(C)C	-2.2%	?	-33.8*	?	-9.4%
COC(=O)/C=C/c1cc(O)ccc1O	-26.9%	?	.	.	-12.2%

From PubChem
